Laboratory results as given in PubChem BioAssay (NCI).
About 83,000 compounds went through this panel and 20% of them were active in at least one assay; those are over-represented in the sample as a whole.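 A percent growth of 40 corresponds to 60% growth inhibition; 0 means no net growth; -100 means all cells died. Active threshold: below 10.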 Activity calls are given as the source filed them.

How the values were obtained:
Assay in all cases: NCI-60 one-dose screen, 48 h (100 = growth as untreated, 0 = no growth, -100 = all killed)
Conditions in all cases: 10 µM unless noted
EKVX NSCLC = system: EKVX NSCLC
SN12C renal = system: SN12C renal
UO-31 renal = system: UO-31 renal
TK-10 renal = system: TK-10 renal
ACHN renal = system: ACHN renal
CAKI-1 renal = system: CAKI-1 renal
A498 renal = system: A498 renal
CCRF-CEM leukemia = system: CCRF-CEM leukemia
MOLT-4 leukemia = system: MOLT-4 leukemia
SR leukemia = system: SR leukemia

Measured: growth

O=c1cc(-c2ccccc2)oc2cc(OCc3cn(Cc4ccc(F)cc4)nn3)cc(OCc3cn(Cc4ccc(F)cc4)nn3)c12
inactive: EKVX NSCLC 57.2% | SN12C renal 38.7% | TK-10 renal 37.1% | CAKI-1 renal 54.6% | A498 renal 30.8% | CCRF-CEM leukemia 77.5% | MOLT-4 leukemia 83.2% | SR leukemia 32.7%
active: UO-31 renal 3.64% | ACHN renal 7.3%

CCN1C(=O)N(CC)C2C1NN=c1s/c(=C3\C(=O)N(C(C)C)c4ccccc43)c(=O)n12 (stereo not given)
active: A498 renal -2.49% | CCRF-CEM leukemia 9.92%
inactive: EKVX NSCLC 31.5% | SN12C renal 21.6% | UO-31 renal 45.4% | TK-10 renal 56.5% | ACHN renal 25.4% | CAKI-1 renal 31.8% | MOLT-4 leukemia 13.8% | SR leukemia 10.6%

CNCCNc1nc2ccccc2c2c(=O)c3cc(F)ccc3sc12
inactive: EKVX NSCLC 71.9% | SN12C renal 67.2% | UO-31 renal 41.3% | TK-10 renal 60.2% | ACHN renal 37.3% | CAKI-1 renal 44% | A498 renal 38.9% | CCRF-CEM leukemia 15.5% | SR leukemia 13.6%
active: MOLT-4 leukemia -18.9%

COc1ccc(/C=C2\CCC/C(=C\c3ccc(OC)c(OC)c3)C2=O)cc1OC
active: SN12C renal 8.6% | TK-10 renal 7.6% | ACHN renal 8.29% | CAKI-1 renal 3.35% | CCRF-CEM leukemia 5.72% | MOLT-4 leukemia 6.9%
inactive: EKVX NSCLC 25.9% | UO-31 renal 19.3% | A498 renal 35.5% | SR leukemia 14.3%

COc1ccc(/C(C#N)=C/c2nc3c(N4CCOCC4)nc(Cl)nc3n2C)cc1OC
active: UO-31 renal -92.9% | TK-10 renal -21.1% | ACHN renal -51.3% | CAKI-1 renal -14.2% | A498 renal -27.8% | MOLT-4 leukemia 2.05%
inactive: EKVX NSCLC 20.1% | SN12C renal 11.2% | CCRF-CEM leukemia 11.8% | SR leukemia 17.7%

CNCCNc1nc2ccccc2c2c(=O)c3cccc(OC)c3sc12
active: A498 renal 3.67% | MOLT-4 leukemia 0.177% | SR leukemia -1.21%
inactive: EKVX NSCLC 22.8% | SN12C renal 45.2% | UO-31 renal 24.9% | TK-10 renal 44.1% | ACHN renal 12.5% | CAKI-1 renal 36.1% | CCRF-CEM leukemia 12.2%

Cn1nc(C(C)(C)C)cc1NC(=O)Cc1ccc(/C=C2\C(=O)Nc3ccccc32)cc1
inactive: EKVX NSCLC 49.1% | SN12C renal 62% | UO-31 renal 52.5% | TK-10 renal 91.2% | ACHN renal 37.4% | CAKI-1 renal 45.5% | A498 renal 62.9% | CCRF-CEM leukemia 35.8% | SR leukemia 34.9%
active: MOLT-4 leukemia 6.12%

CCC1=C[C@]2(C3CC(=O)N(c4ccccc4)C3=O)CC(C(C)(C)C)C[C@@H]2[C@@H]2C(=O)N(c3ccccc3)C(=O)[C@H]12 (stereo not given in full)
inactive: EKVX NSCLC 74.3% | SN12C renal 89.2% | UO-31 renal 73.1% | TK-10 renal 99.7% | ACHN renal 90.5% | CAKI-1 renal 71.4% | A498 renal 88% | CCRF-CEM leukemia 86.2% | MOLT-4 leukemia 80.4% | SR leukemia 80.4%

COc1cccc(/C(C#N)=C/c2nc3c(N4CCOCC4)nc(Cl)nc3n2C)c1
inactive: SN12C renal 12.8%
active: EKVX NSCLC -77.3% | UO-31 renal -95.9% | TK-10 renal -65.6% | ACHN renal -98% | CAKI-1 renal -92.1% | A498 renal -2.48% | CCRF-CEM leukemia 2.67% | MOLT-4 leukemia -19.4% | SR leukemia 5.6%

N[C@@H](CC/[N+]([O-])=N/O)C(=O)O
inactive: EKVX NSCLC 89.3% | SN12C renal 101% | UO-31 renal 94.9% | TK-10 renal 104% | ACHN renal 105% | CAKI-1 renal 97.6% | A498 renal 111% | CCRF-CEM leukemia 105% | MOLT-4 leukemia 104% | SR leukemia 126%

Cc1sc2ncn(CC(=O)Nc3ccc(S(N)(=O)=O)cc3)c(=O)c2c1C
inactive: EKVX NSCLC 95.8% | SN12C renal 98.6% | UO-31 renal 73.1% | TK-10 renal 109% | ACHN renal 103% | CAKI-1 renal 95.4% | A498 renal 100% | CCRF-CEM leukemia 105% | MOLT-4 leukemia 102% | SR leukemia 117%

CN1C(=O)N(C)C2Nn3c(s/c(=C4\C(=O)N(CCc5ccccc5)c5ccccc54)c3=O)=NC21 (stereo not given)
inactive: EKVX NSCLC 58% | SN12C renal 74.3% | UO-31 renal 62.9% | TK-10 renal 70.5% | ACHN renal 59.3% | CAKI-1 renal 49.2% | A498 renal 70.3% | CCRF-CEM leukemia 53.1% | MOLT-4 leukemia 70.8% | SR leukemia 30.4%

Cn1cc(-c2ccc3ncc(-c4ccc(CC(=O)Nc5cc(C(C)(C)C)no5)cc4)nc3c2)cn1
inactive: EKVX NSCLC 50% | SN12C renal 26.8% | TK-10 renal 50.8% | ACHN renal 15.2% | CAKI-1 renal 16.6% | A498 renal 17.9% | CCRF-CEM leukemia 50.6% | MOLT-4 leukemia 30.7% | SR leukemia 16%
active: UO-31 renal 2.84%

O=C(NCc1ccccc1)C1CN(c2ccc(Cl)cc2)N(c2ccc(Cl)cc2)C1=O (stereo not given)
inactive: EKVX NSCLC 87.8% | SN12C renal 91% | UO-31 renal 55.9% | TK-10 renal 95.7% | ACHN renal 94.7% | CAKI-1 renal 75.4% | A498 renal 73.4% | CCRF-CEM leukemia 73.4% | MOLT-4 leukemia 64.3% | SR leukemia 34.3%

CCC(C)(C)C(=O)O[C@H]1C[C@@H](C)C=C2C=C[C@H](C)[C@H](CC[C@@H]3CC=CC(=O)O3)[C@H]21
inactive: EKVX NSCLC 107% | SN12C renal 62.8% | UO-31 renal 76% | TK-10 renal 109% | ACHN renal 70.9% | CAKI-1 renal 84.5% | A498 renal 107%
active: CCRF-CEM leukemia 3.21% | MOLT-4 leukemia 1.21% | SR leukemia 7.49%

COc1cccc2c(=O)c3c(sc12)c(NCCCNCCO)nc1ccccc13
active: MOLT-4 leukemia 1.38% | SR leukemia 0.0565%
inactive: EKVX NSCLC 53.9% | SN12C renal 56.5% | UO-31 renal 27.4% | TK-10 renal 58.6% | ACHN renal 33.6% | CAKI-1 renal 48.1% | A498 renal 14.5% | CCRF-CEM leukemia 29.2%

Cc1ccc(C2CC(c3ccc(Nc4nc(NCCO)nc(Nc5ccc(Cl)cc5)n4)cc3)=NN2c2cc(Cl)cc(Cl)c2)cc1 (stereo not given)
inactive: EKVX NSCLC 82.7% | SN12C renal 96.4% | UO-31 renal 70.4% | TK-10 renal 113% | ACHN renal 95.3% | CAKI-1 renal 73.5% | A498 renal 79.1% | CCRF-CEM leukemia 96.8% | MOLT-4 leukemia 93.7% | SR leukemia 107%

CNC(=O)c1cc(Oc2ccc(CC(=O)Nc3cc(C(C)(C)C)cn3C)cc2)ccn1
inactive: EKVX NSCLC 75.6% | SN12C renal 68.5% | UO-31 renal 87.4% | TK-10 renal 108% | ACHN renal 66.7% | CAKI-1 renal 56% | A498 renal 53.9% | CCRF-CEM leukemia 74% | MOLT-4 leukemia 69.6% | SR leukemia 75.5%

O=c1c(-c2nc3ccccc3[nH]2)cc2ccccc2n1Cc1cn(Cc2ccc(F)cc2)nn1
active: UO-31 renal -18.9% | A498 renal -14.5%
inactive: EKVX NSCLC 31.4% | SN12C renal 14.2% | TK-10 renal 21.7% | ACHN renal 15% | CAKI-1 renal 32.9% | CCRF-CEM leukemia 23.4% | MOLT-4 leukemia 19.9% | SR leukemia 30.2%

COc1cc2c(cc1OC)C(=O)C(CC1CCN(C(=O)Nc3ccc(C)cc3)CC1)C2 (stereo not given)
inactive: EKVX NSCLC 90.9% | SN12C renal 92.5% | UO-31 renal 60.4% | TK-10 renal 116% | ACHN renal 93.6% | CAKI-1 renal 83.7% | A498 renal 69.4% | CCRF-CEM leukemia 97.8% | MOLT-4 leukemia 102% | SR leukemia 112%

NS(=O)(=O)c1ccc(CCN=C=S)cc1
inactive: EKVX NSCLC 99.9% | SN12C renal 28.6% | CAKI-1 renal 21.8% | A498 renal 79.8% | CCRF-CEM leukemia 10.4% | MOLT-4 leukemia 16.3%
active: UO-31 renal -41.9% | TK-10 renal -4.75% | ACHN renal -70.7% | SR leukemia 9.82%

CCCc1c(C)c2sc(=O)[nH]c2[nH]c1=O
inactive: EKVX NSCLC 98.8% | SN12C renal 107% | UO-31 renal 94.8% | TK-10 renal 110% | ACHN renal 106% | CAKI-1 renal 99% | A498 renal 112% | CCRF-CEM leukemia 124% | MOLT-4 leukemia 106% | SR leukemia 109%

COC(=O)/C(CCC=C(C)C)=C1\[C@@H](OC(C)=O)C[C@@]2(C)[C@H]1C[C@@H](O)[C@H]1[C@@]3(C)CC[C@H](NC(=O)c4cnccn4)[C@@H](C)[C@@H]3CC[C@@]12C
inactive: EKVX NSCLC 94.1% | SN12C renal 95.7% | UO-31 renal 85.6% | TK-10 renal 117% | ACHN renal 101% | CAKI-1 renal 92% | A498 renal 108% | CCRF-CEM leukemia 103% | MOLT-4 leukemia 83.9% | SR leukemia 93.5%

COc1ccc(S(=O)(=O)N(Cc2ccc3c(n2)C=CC(C)(C)O3)C2CCC2)cc1OC
inactive: ACHN renal 13.4%
active: EKVX NSCLC -22.5% | SN12C renal 6.9% | UO-31 renal -10.2% | TK-10 renal -8.7% | CAKI-1 renal -28.2% | A498 renal -25.4% | CCRF-CEM leukemia -19% | MOLT-4 leukemia -14.3% | SR leukemia -40%

CCOC(=O)c1c2c(c(C)n1Cc1ccc(OC)cc1)-c1oncc1CC2
inactive: EKVX NSCLC 94.3% | SN12C renal 175% | UO-31 renal 65.3% | TK-10 renal 102% | ACHN renal 91.3% | CAKI-1 renal 70.6% | A498 renal 91.9% | CCRF-CEM leukemia 93.3% | MOLT-4 leukemia 85.3% | SR leukemia 85.4%

O=C1/C(=C/c2ccc(O)cc2)COc2ccc(O)cc21
inactive: EKVX NSCLC 106% | SN12C renal 96.7% | UO-31 renal 87.5% | TK-10 renal 115% | ACHN renal 96.5% | CAKI-1 renal 103% | A498 renal 103% | CCRF-CEM leukemia 76.7% | MOLT-4 leukemia 93.7% | SR leukemia 33%
